ZTA DNA inh = ZTA (EBV) inhibition in EBNA-1 counter-screen; P03206; ZTA-DNA binding, fluorescence polarization; inhibition, % at 11 µM; hit rate 0.15% among 320,000; in the data active means inhibition above about 33%
Target sequence (P03206 whole entry, looked up): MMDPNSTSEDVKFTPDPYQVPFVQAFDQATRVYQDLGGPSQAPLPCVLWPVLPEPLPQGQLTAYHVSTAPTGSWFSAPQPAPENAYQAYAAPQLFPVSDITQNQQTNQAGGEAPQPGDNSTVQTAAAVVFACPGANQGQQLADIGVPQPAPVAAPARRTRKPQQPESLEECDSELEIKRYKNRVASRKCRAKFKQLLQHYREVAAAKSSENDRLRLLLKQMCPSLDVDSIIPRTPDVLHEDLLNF
PP5 primary = PP5 (human) phosphatase inhibition; P53041; hit rate 0.18% among 320,000; purified PP5c, OMFP substrate fluorescence; inhibition, % at 6.7 µM; AID 1987;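 active means inhibition above the campaign's mean inhibition across all tested compounds plus 3 SD, cut at about 9.5% in these data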
MsrA inh = bovine MsrA inhibition. AID 651718. inhibition, % at 15.5 µM. hit rate 0.75% among 360,000. purified bovine MsrA, absorbance read-out; in the data active means inhibition above about 4.5%
EBNA-1 inhibitor = blocks EBNA-1 binding to DNA; hit rate 0.34% among 300,000; inhibition, % at 14.8 µM; EBNA-1 DNA binding, fluorescence polarization; in the data active means inhibition above about 28%
PP1 inh = blocks human PP1-alpha phosphatase, a PP5 counter-screen; inhibition, % at 6.7 µM; P62136; hit rate 0.9% among 320,000; purified PP1alpha, OMFP fluorescence;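 active means inhibition above the mean inhibition of all tested compounds plus 3 SD, computed separately for each screening campaign, cut at about 15% in these data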
Target sequence (P62136 whole entry, looked up): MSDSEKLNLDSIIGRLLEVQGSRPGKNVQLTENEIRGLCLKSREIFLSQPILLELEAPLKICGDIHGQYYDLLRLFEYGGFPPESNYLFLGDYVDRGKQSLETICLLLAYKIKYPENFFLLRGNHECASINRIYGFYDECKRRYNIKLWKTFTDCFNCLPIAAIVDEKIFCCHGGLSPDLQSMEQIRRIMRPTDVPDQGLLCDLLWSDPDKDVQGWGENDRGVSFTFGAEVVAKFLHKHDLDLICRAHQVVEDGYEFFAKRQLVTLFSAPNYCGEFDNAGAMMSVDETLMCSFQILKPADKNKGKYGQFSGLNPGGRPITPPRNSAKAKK
bovine MsrA act = activates bovine MsrA enzyme. purified bovine MsrA, absorbance read-out. activation, % at 10.6 µM. hit rate 0.3% among 360,000; in the data active means activation above about 7.5%
PP1 inh confirm = human PP1 phosphatase inhibition, confirmation | shares compounds with PP1 inh | purified PP1alpha, OMFP substrate fluorescence | inhibition, % at 6.7 µM | hit rate 52% among 1,900;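 active means mean PP1 inhibition above a set limit taken from the earlier primary screen, cut at about 15% in these data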
PP5 inh counter = counter-screen for PP1 inhibitors: human PP5 phosphatase inhibition; shares compounds with PP1 inh; purified PP5c, OMFP fluorescence; inhibition, % at 6.7 µM; hit rate 4% among 1,900; AID 2360;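 active means mean PP5 inhibition over triplicate wells above about 9.5% taken from the earlier PP1 screen, limit read from the data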
Large screens that a line does not name were inactive (follow-up assays come after a bar, where shown). Sampled rows, rich in hits. Any-hit rate of the full collection: about 2.3%.

CCN(CC)c1ccc(-c2nn3c(-c4n[nH]c5c4CCC5)nnc3s2)cc1	PP1 inh 21.8 | PP1 inh confirm 30.8 | PP5 inh counter inactive
Cc1ccc(-n2[nH]c(C)c(C=Nc3cc(C)ccn3)c2=O)cc1	none
Cc1c(NC(=O)C(C)OC(=O)/C=C/c2ccccc2)c(=O)n(-c2ccccc2)n1C (stereo unspecified)	none
O=C(Nc1ccc(N2CCCC2)cc1)c1ccccc1[N+](=O)[O-]	PP1 inh 19.0 | PP1 inh confirm inactive | PP5 inh counter inactive
CC1(OC(=O)c2ccco2)C(=O)C=C2C=C(c3ccsc3)OC=C2C1=O (stereo unspecified)	PP1 inh 18 (no result: MsrA inh, bovine MsrA act) | PP1 inh confirm inactive | PP5 inh counter inactive
CCn1c(CC(=O)Nc2ccc(C)cc2)nnc1SCC(=O)N1CCOCC1	PP1 inh 26.4 | PP1 inh confirm inactive | PP5 inh counter inactive
O=C(NC1CCCCCC1)c1cc(-c2ccccn2)nc2ccccc12	none
O=[N+]([O-])c1cc(-c2ccc(/C=N/n3cnnc3)o2)ccc1Cl	none
Cc1cc(NC(=O)CSc2ncc(C(=O)O)n2-c2ccc(F)cc2)no1	none (no result: ZTA DNA inh, PP5 primary, EBNA-1 inhibitor, PP1 inh)
Cn1c(=O)oc2cc(S(=O)(=O)Nc3cccc(C(=O)O)c3)ccc21	PP1 inh 42.5 | PP1 inh confirm inactive | PP5 inh counter inactive
COC(=O)[C@]1(Cc2ccccc2)N[C@H](CN(C)C(=O)c2ccc(F)cc2)[C@@H]2C(=O)N(C)C(=O)[C@@H]21	none (no result: ZTA DNA inh, PP5 primary, EBNA-1 inhibitor, PP1 inh)
Cc1cccc(NC(=O)C(=O)NNC(=O)c2ccc(C(C)(C)C)cc2)c1	PP1 inh 21 | PP1 inh confirm inactive | PP5 inh counter inactive
COc1cccc(-c2c(C(=O)N/N=C(\C)c3ccco3)nnn2-c2nonc2N)c1	none
Cc1ccccc1C(=O)Nc1cccc(C(=O)N/N=C/c2cc(Cl)cc([N+](=O)[O-])c2O)c1	PP1 inh 19 | PP1 inh confirm 18 | PP5 inh counter inactive
Cc1ccc(Cn2c(N)c(S(=O)(=O)c3cccs3)c3nc4ccccc4nc32)cc1	none
O=C(O)C1Nc2ccc(OC(F)(F)F)cc2C2C=CCC12 (stereo unspecified)	PP1 inh 22 (no result: MsrA inh, bovine MsrA act) | PP1 inh confirm inactive | PP5 inh counter inactive
O=C(N/N=C/c1ccsc1)c1c[nH]c2ccccc12	PP1 inh 38.1 | PP1 inh confirm inactive | PP5 inh counter inactive
C[C@@H](CO)NC(=O)c1ccc2c3n(nc2c1)-c1ccccc1CO3	none
Cc1cc(C)n(-c2ccc(C(=O)OCC(=O)Nc3ccc(Cl)cc3[N+](=O)[O-])cc2)n1	none
O=C(/C=C/c1ccco1)Nc1cccc(S(=O)(=O)N2CCOCC2)c1	none
O=C(/C=C/c1ccc(OCCCF)cc1)Nc1ccnc(-c2cccnc2)n1	PP1 inh 22 | PP1 inh confirm 22 | PP5 inh counter inactive
CC(C)CNC(=O)C1CCN(c2ccc(S(=O)(=O)N3CCOCC3)cc2Cl)CC1	PP1 inh 28 | PP1 inh confirm inactive | PP5 inh counter inactive
Cc1cc(C)c2nc(NNC(=O)c3ccc(S(=O)(=O)N4CCc5ccccc5C4)cc3)sc2c1	PP1 inh 22 | PP1 inh confirm 27 | PP5 inh counter inactive
COc1ccc(-c2ccc3c(N)c(C(=O)c4cccc(OC)c4)sc3n2)cc1	PP1 inh 30 | PP1 inh confirm 26 | PP5 inh counter inactive
CCOC(=O)C1C(c2ccc(O)c(O)c2)NC(=S)NC1(O)C(F)(F)F (stereo unspecified)	none
S=c1[nH]nc(-c2cccnc2)n1-c1ccc2c(c1)OCCO2	PP1 inh 52 | PP1 inh confirm inactive | PP5 inh counter inactive
NC(=O)Cc1nc(-c2ccc(F)cc2)cs1	none
COc1ccc(/C=C2\N=C(c3ccc(C)cc3)OC2=O)cc1	none
O=c1[nH]c(CN2CCc3ccccc32)nc2scc(-c3cccs3)c12	PP1 inh 18.6 | PP1 inh confirm inactive | PP5 inh counter inactive
NC(=O)CC(NC(=O)Cc1ccc(Br)cc1)c1ccc(N2CCC(Br)CC2)c([N+](=O)[O-])c1 (stereo unspecified)	PP1 inh 27 | PP1 inh confirm 16 | PP5 inh counter inactive
CCCCC(=O)NC(c1ccc(N(C)C)cc1)c1ccc2cccnc2c1O (stereo unspecified)	PP1 inh 28.8 | PP1 inh confirm 21.0 | PP5 inh counter inactive
COc1ccccc1C(=O)NCc1ccccn1	none
CCc1ccccc1N(C)S(=O)(=O)c1ccc2[nH]cc(C(=O)O)c(=O)c2c1	PP1 inh 24 | PP1 inh confirm 18 | PP5 inh counter inactive
COc1ccc(C)cc1S(=O)(=O)NC(C)C(=O)Nc1ccc2c(c1)OCO2 (stereo unspecified)	none
NC(=O)CC(NC(=O)Cc1ccc(Br)cc1)c1ccc(N2CCCCCCC2)c([N+](=O)[O-])c1 (stereo unspecified)	none
COc1ccc(Cl)cc1NC(=O)c1nnn(CC(=O)Nc2ccc3c(c2)OCO3)c1N	PP1 inh 24.7 | PP1 inh confirm 25.9 | PP5 inh counter inactive
CCOc1ccccc1C(=O)NCC(=O)NCC(c1ccc(OC)cc1)N1CCOCC1 (stereo unspecified)	PP1 inh 23 | PP1 inh confirm inactive | PP5 inh counter inactive
Cc1ccc(N2CCN(C(=O)NC3CCCCC3)CC2C)cc1 (stereo unspecified)	none
COc1ccc([C@@H]2CC=C(C(=O)O)[C@H](c3ccc(C)cc3)N2S(=O)(=O)c2ccccc2C)cc1	none (no result: ZTA DNA inh, PP5 primary, EBNA-1 inhibitor, PP1 inh)
CC1=Nc2nc(N3CCCCC3)c(C#N)c3c4c(nc(c23)N1)N(c1ccc(C(C)C)cc1)C(=O)C4	PP1 inh 19.8 | PP1 inh confirm 16.1 | PP5 inh counter inactive
O=C(CSc1nc2c([nH]c3ccccc32)c(=O)n1-c1cccc(Cl)c1)N1CCOCC1	EBNA-1 inhibitor 37, PP1 inh 22 | PP1 inh confirm 25 | PP5 inh counter inactive
CC(C)C(=O)NNC(=O)c1csc(CS(=O)(=O)c2ccc(Cl)cc2)n1	none
Cc1ccc(CNC(=O)c2ccc(N3CCC4(CC3)CC(c3cccc(Br)c3)=NO4)c(NC(=O)c3ccc(Br)cc3)c2)cc1	none (no result: ZTA DNA inh, PP5 primary, EBNA-1 inhibitor, PP1 inh)
Cc1sc(N(C(=O)CCc2ccccc2)c2ccc(C(=O)O)cc2)nc1-c1ccccc1	PP1 inh 19.5 | PP1 inh confirm 15.2 | PP5 inh counter inactive
CCC(=O)N1CCN(c2nc3ccccc3s2)CC1	none
Cc1cc(N2CCCC2)ccc1/C=N/n1cnnc1	PP1 inh 18 | PP1 inh confirm inactive | PP5 inh counter inactive
O=C1C(CCc2ccccc2)ON=C(c2cnccn2)N1Cc1ccc(F)cc1 (stereo unspecified)	none (no result: ZTA DNA inh, PP5 primary, EBNA-1 inhibitor, PP1 inh)
CCC(=O)c1ccc(NC(C)=O)cc1O	none
Cc1ccc(C(c2nc3ccccc3[nH]2)n2c(-c3ccccc3)nc3ccccc32)cc1 (stereo unspecified)	none (no result: ZTA DNA inh, PP5 primary, EBNA-1 inhibitor, PP1 inh)

High-throughput results deposited in PubChem by The Scripps Research Institute Molecular Screening Center.
